# PubChem BioAssay (EPA / NIEHS)
# Results filed as inconclusive are left out. The source made the active and inactive calls. Rule for the calls, unless noted: active = hit-call score of the fitted dose curve at least 0.9, where 1 is the maximum; inactive = score below 0.9.
# How the values were obtained:
# [1] = ACEA_ER_80hr: ACEA Biosciences xCELLigence Real-Time Cell Analysis on Estrogen Receptor Agonism for Proliferation (AID 2282667; active = hit-call score of the fitted dose curve at least 0.9, where 1 is the maximum); conditions: T47D proliferation, impedance (xCELLigence), 80 h
# Procedure, shortened: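 Real-time impedance growth kinetics of human T-47D breast cells read 80 h after dosing, gain-of-signal fitted relative to DMSO. Compounds: 1:4 serial series, top final concentration 100 uM, n = 2.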
# [2] = APR_HepG2_CellCycleArrest_24hr: Apredica 24-hour HepG2 Assay for Cell Cycle Arrest (AID 2282905); conditions: imaging, actives raise or lower the signal;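 note: cell cycle arrest scored as ratio of 2N to 4N nuclear DNA content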
# Procedure, shortened: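 Compounds (0.39 to 200 uM, final DMSO 0.5% v/v) are applied to HepG2 cells for 24 hours; cells are then fixed, permeabilized and nuclei labeled with Hoechst 33342. Automated imaging measures DNA content, and activity is fitted in both directions against DMSO.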
# [3] = APR_HepG2_NuclearSize_24hr: Apredica 24-hour HepG2 Assay for Nuclear Size (AID 2282907); conditions: high-content imaging, actives raise or lower the signal
# Procedure, shortened: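 Nuclear size is measured by fluorescence high-content imaging of Hoechst-labelled HepG2 nuclei after 24 hr of treatment (0.39–200 uM, 0.5% DMSO). Cells are fixed in 3.7% formaldehyde before staining, and DMSO serves as the baseline for bidirectional curve fitting.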
# [4] = APR_HepG2_CellLoss_24hr: Apredica 24-hour HepG2 Assay for Cell Loss (AID 2282908); conditions: high-content imaging;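 for AC50: fit in both directions so a hit may be cell loss or gain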
# Procedure, shortened: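 Nuclear count serves as the viability measure: treated cells are fixed, permeabilized and labelled with Hoechst 33342, and six images per well are analysed to identify valid nuclei. Doses span 0.39–200 uM, and activity in either direction is scored against DMSO.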
# [5] = APR_HepG2_MicrotubuleCSK_24hr: Apredica 24-hour HepG2 Assay for Microtubule CSK Stabilty (AID 2282909); conditions: HepG2 microtubule cytoskeleton imaging, actives raise or lower the signal
# Procedure, shortened: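 Compounds were applied to HepG2 cells for 24 hours across 0.39–200 uM in duplicate, with final DMSO at 0.5% v/v. Fixed, permeabilized cells were labeled for alpha-tubulin and nuclei, and tubulin fluorescence was quantified by imaging, fitted bidirectionally against DMSO.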
# [6] = APR_HepG2_MitoticArrest_24hr: Apredica 24-hour HepG2 Assay for Mitotic Arrest (AID 2282910); conditions: high-content imaging, actives raise or lower the signal
# Procedure, shortened: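 High-content imaging of fixed HepG2 cells labeled with Hoechst 33342 and anti-phospho-histone H3, after 24 h treatment. Ten concentrations 0.39 to 200 uM in duplicate, final DMSO 0.5%; changes fitted both directions relative to DMSO.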
# [7] = APR_HepG2_MitoMembPot_24hr: Apredica 24-hour HepG2 Assay for Mitochondrial Membrane Potential (AID 2282911); conditions: imaging, actives raise or lower the signal
# Procedure, shortened: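 Mitochondrial membrane potential imaged via MitoTracker Red CMXRos (250 nM, 30 min pre-fixation) in fixed HepG2 cells with Hoechst nuclear identification. Ten concentrations 0.39–200 uM, 24 h treatment, 0.5% DMSO; CCCP as positive control.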
# [8] = APR_HepG2_MitoMass_24hr: Apredica 24-hour HepG2 Assay for Mitochondrial Mass (AID 2282912); conditions: high-content imaging, actives raise or lower the signal
# Procedure, shortened: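 After 24 hr of treatment at 0.39 to 200 uM, HepG2 cells take up 250 nM MitoTracker Red CMXRos for 30 min and are then fixed with 3.7% formaldehyde. Per-well images are quantified, and any change in either direction is scored against solvent.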
# [9] = APR_HepG2_CellCycleArrest_72hr: Apredica 72-hour HepG2 Assay for Cell Cycle Arrest (AID 2282914); conditions: high-content imaging, actives raise or lower the signal
# Procedure, shortened: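 Read-out: nuclear DNA content from Hoechst 33342 high-content imaging (20x, six fields/well) after 3.7% formaldehyde fixation, fitted bidirectionally against DMSO. Treatment was 72 h in HepG2, ten concentrations 0.39–200 uM, duplicate, 0.5% DMSO.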
# [10] = APR_HepG2_CellLoss_72hr: Apredica 72-hour HepG2 Assay for Cell Loss (AID 2282915); conditions: high-content imaging
# Procedure, shortened: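 Cell number comes from Hoechst 33342-labelled nuclei, imaged at 20x after 3.7% formaldehyde fixation. Dosing was 0.39–200 uM, ten concentrations in duplicate, 0.5% DMSO final, for 72 h. Bidirectional fit relative to DMSO baseline.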
structure (smiles),measurement,setting,value
CCCOc1ccc(S(=O)(=O)N2CCN(CC)CC2)cc1-c1nc2c(CC)n(Cc3ccccn3)nc2c(=O)[nH]1,outcome,[1],inactive
same,outcome,[2],inactive
same,outcome,[3],inactive
same,outcome,[4],inactive
same,outcome,[5],inactive
same,outcome,[6],inactive
same,outcome,[7],inactive
same,outcome,[8],inactive
same,outcome,[9],inactive
same,AC50,[10],88.5 µM (active)
OC(CCl)CCl,outcome,[1],inactive
same,outcome,[2],inactive
same,outcome,[3],inactive
same,outcome,[4],inactive
same,outcome,[5],inactive
same,outcome,[6],inactive
same,outcome,[7],inactive
same,outcome,[8],inactive
same,outcome,[9],inactive
same,outcome,[10],inactive
CC(C)c1nnc2ccc(-c3ocnc3-c3cc(F)ccc3F)cn12,outcome,[1],inactive
same,outcome,[4],inactive
same,outcome,[6],inactive
same,AC50,[7],0.0586 µM (active)
same,outcome,[8],inactive
OCc1ccccc1,outcome,[1],inactive
same,outcome,[2],inactive
same,outcome,[3],inactive
same,outcome,[4],inactive
same,outcome,[5],inactive
same,outcome,[6],inactive
same,outcome,[7],inactive
same,outcome,[8],inactive
same,outcome,[9],inactive
same,outcome,[10],inactive
CCCCCCCC1CCC(=O)O1 (configuration not stated),outcome,[1],inactive
same,outcome,[4],inactive
same,outcome,[6],inactive
same,outcome,[7],inactive
same,outcome,[8],inactive
same,outcome,[10],inactive
O=C1CN(N=Cc2ccc([N+](=O)[O-])o2)C(=O)N1,outcome,[1],inactive
same,AC50,[4],33.6 µM (active)
same,outcome,[6],inactive
same,outcome,[7],inactive
same,outcome,[8],inactive
same,AC50,[10],41.9 µM (active)
CCCCCCOC(=O)CC(CC(=O)OCCCCCC)(OC(=O)CCC)C(=O)OCCCCCC,AC50,[1],50 µM (active)
same,outcome,[2],inactive
same,outcome,[3],inactive
same,outcome,[4],inactive
same,outcome,[5],inactive
same,outcome,[6],inactive
same,outcome,[7],inactive
same,outcome,[8],inactive
same,outcome,[9],inactive
same,outcome,[10],inactive
OCCOCCOCCO,outcome,[1],inactive
same,outcome,[2],inactive
same,outcome,[3],inactive
same,outcome,[4],inactive
same,outcome,[5],inactive
same,outcome,[6],inactive
same,outcome,[7],inactive
same,outcome,[8],inactive
same,outcome,[9],inactive
same,outcome,[10],inactive
CCCCCCCCN(C)C,outcome,[1],inactive
same,outcome,[2],inactive
same,outcome,[3],inactive
same,outcome,[4],inactive
same,outcome,[5],inactive
same,outcome,[6],inactive
same,outcome,[7],inactive
same,outcome,[8],inactive
same,outcome,[9],inactive
same,outcome,[10],inactive
c1ccc2cc3ccccc3cc2c1,outcome,[1],inactive
same,AC50,[2],106 µM (active)
same,outcome,[3],inactive
same,AC50,[4],100 µM (active)
same,outcome,[5],inactive
same,outcome,[6],inactive
same,outcome,[7],inactive
same,outcome,[8],inactive
same,AC50,[9],110 µM (active)
same,AC50,[10],139 µM (active)
COc1cc(C(C)C)c2c(c1)S(=O)(=O)N(COc1cc(=O)n3cccc(OCCN4CCCCC4)c3n1)C2=O,outcome,[1],inactive
same,AC50,[2],17.7 µM (active)
same,outcome,[3],inactive
same,AC50,[4],24.2 µM (active)
same,AC50,[5],15.8 µM (active)
same,AC50,[6],24 µM (active)
same,AC50,[7],26.4 µM (active)
same,AC50,[8],29.1 µM (active)
same,outcome,[9],inactive
same,AC50,[10],23.1 µM (active)
O=S1(=O)CCCO1,outcome,[1],inactive
same,outcome,[2],inactive
same,outcome,[3],inactive
same,outcome,[4],inactive
same,outcome,[5],inactive
same,outcome,[6],inactive
same,outcome,[7],inactive
same,outcome,[8],inactive
same,outcome,[9],inactive
same,outcome,[10],inactive
CC(C)CCCCCCOC(=O)C1CCCCC1C(=O)OCCCCCCC(C)C (configuration not stated),outcome,[1],inactive
same,outcome,[2],inactive
same,outcome,[3],inactive
same,outcome,[4],inactive
same,outcome,[5],inactive
same,outcome,[6],inactive
same,outcome,[7],inactive
same,outcome,[8],inactive
same,outcome,[9],inactive
same,outcome,[10],inactive
CCCCN1C(=O)[C@@H]([C@H](O)C2CCCCC2)NC(=O)C12CCN(Cc1ccc(Oc3ccc(C(=O)O)cc3)cc1)CC2,outcome,[1],inactive
same,outcome,[2],inactive
same,outcome,[3],inactive
same,AC50,[4],48.3 µM (active)
same,outcome,[5],inactive
same,AC50,[6],59.8 µM (active)
same,outcome,[7],inactive
same,outcome,[8],inactive
same,outcome,[9],inactive
same,AC50,[10],48.1 µM (active)
